Hits are enriched below; roughly 19% of the tested compounds scored in any of these assays.
DT40 TDP1 CPT – growth inhibition of DT40 Tdp1-/-;hTDP1 cells with camptothecin (screen for TDP1 inhibitors); Potency, µM (top dose mostly 46.2 µM), usual class: inhibitors; AID 686979; actives 12% (n = 420,000); chicken DT40 Tdp1-/-;hTDP1 cells + 20 nM CPT, ATP luminescence, 48 h; further: nearly all actives have a fitted effect of over 55% in size
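Cell growth measured by CellTiter-Glo luminescence after a minimum 48 h, 37 C compound exposure with 20 nM CPT in Tdp1-knockout DT40 cells stably expressing hTDP1, seeded 400/well; qHTS titration format.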
HT1080 IDH1KD tx – HT-1080 IDH1 knockdown cell toxicity (counter line) | HT-1080 IDH1 knockdown viability, ATP luminescence, 48 h | Potency, µM (titrated, usually from 46.1 µM), hits mostly cytotoxic | actives 2% (n = 360,000) | AID 686971
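After a 2 h attachment period, IDH1KD HT-1080 cells took pin-transferred compound for 48 h at 37 °C; ATP-based luminescence after 10 min room-temperature reagent incubation reported viability.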
IL1B secr inh – inhibitors of inflammasome signaling (IL-1 beta secretion) | AID 743279 | activity change, % at 57.5 µM | actives 4.7% (n = 360,000) | THP-1 LPS/ATP IL-1B secretion, AlphaLISA, 16 h; stronger effect = lower value; in the data active means activity change below about -50%; inconclusive means mostly about -30% to -49%
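THP-1 cells pretreated 1 hr with compounds (up to 57.5 uM final), then stimulated with LPS (250 ng/mL final) plus ATP (1.25 mM final); secreted IL-1B measured by AlphaLISA after 16 hr, decreased signal indicating inhibition.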
HT1080-NT tox – kills 2HG-producing HT-1080-NT fibrosarcoma cells. AID 686970. actives 1.6% (n = 360,000). HT-1080-NT fibrosarcoma viability, CellTiter-Glo ATP luminescence, 48 h. Potency, µM (highest dose often 46.1 µM), most hits filed as cytotoxic;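 further: NT is the 2HG producing partner of a matched IDH1 knockdown line; nearly all actives have a fitted effect of over 55% in size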
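HT-1080-NT fibrosarcoma cells (2HG-overproducing), 750 cells/well in RPMI with 5% FBS, dosed after 2 h and incubated 48 h at 37C. CellTiter-Glo luminescence normalized to DMSO and no-cell wells; concentration-response curves fitted and classed.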
DT40 TDP1 no CPT – qHTS for Inhibitors of human tyrosyl-DNA phosphodiesterase 1 (TDP1): qHTS in cells in absence of CPT; Potency, µM (titrated, usually from 46.2 µM), usual class: inhibitors; DT40 Tdp1-/- hTDP1 cells, no CPT, ATP luminescence, 48 h; actives 15% (n = 420,000); further: nearly all actives have a fitted effect of over 55% in size
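Compound effects on proliferation are scored in DT40 Tdp1-/-;hTDP1 cells in the absence of CPT. ATP levels (CellTiter-Glo luminescence) are recorded after a ≥48 hr, 37 °C incubation.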
Numbers stand for hits; 0 = inactive; ? = inconclusive; - = no result shown; [ ] = remark or other dose. Unless noted, the call rests on the fitted dose curve; in most records, active means well fitted curve in the direction sought with a large enough effect; inconclusive means small, poorly fitted or top-dose-only effect, or another doubt; inactive means no such curve, though single readings can be large; an effect the other way counts as inactive or inconclusive.

SMILES	DT40 TDP1 CPT	HT1080 IDH1KD tx	IL1B secr inh	HT1080-NT tox	DT40 TDP1 no CPT
COc1cccc(CNc2ncnc3sc(C(=O)N4CC5CCC4C5)c(C)c23)c1OC (stereo unspecified)	0[9.04 µM]	-	-	-	0
COC(=O)[C@@]1(Cc2ccccc2)[C@H]2C(=O)N(C)C(=O)[C@H]2[C@H]2CN=C(SCc3ccc(C)cc3)N21	18µM	0	0	0	16µM
C=CCNC(=S)N/N=C(\C)c1ccccn1	0.01µM	?	0	?	0.018µM
O=C(NC1CC1)c1ccc2sc([C@@H]3O[C@H](CO)[C@H](O)[C@H](O)[C@H]3O)nc2c1	0	0	0	0	0
CC(C)[C@H](NC(=O)C1CCN(S(=O)(=O)c2ccccc2)CC1)C(=O)NCc1ccc(F)cc1	0	0	0	0	0
O=C1Nc2ccc([N+](=O)[O-])cc2OC1CCN1CCN(c2ccccc2)CC1 (stereo unspecified)	0	0	0	0	?
CCN1CCN(C(=O)Cn2ncc3c4ccccc4n(Cc4ccccc4)c3c2=O)CC1	16µM	-	-	-	15µM
CC(=O)C[C@H]1c2cc(F)cc(F)c2S(=O)(=O)N1C1CCN(Cc2ccccc2)CC1	5.62µM	-	-	-	3.98µM
Cn1c(/C(C#N)=C(\O)c2ccc(Br)s2)nc2ccccc21	0	0	0	0	?
O=C(Cc1ccc(OCC2CCCCC2)cc1)NO	10µM	-	-	-	11µM
O=C(COCc1cc(-c2cccs2)on1)N1CCN(c2ccc(F)cc2)CC1	18µM	-	-	-	15µM
CC(C(=O)Nc1cccnc1)C1Sc2ccccc2NC1=O (stereo unspecified)	0	0	0	0	0
CC1(C(=O)NS(=O)(=O)c2ccccc2Cl)CCN1C(=O)c1ccco1 (stereo unspecified)	0	0	0	0	0
O=C1c2ccccc2C(c2nnnn2-c2ccc3c(c2)OCCO3)N1CCc1ccccc1F (stereo unspecified)	14.6µM	0	0	0	?
O=C(NC1CCCC1)C(c1ccccc1)N(Cc1ccc(F)cc1)C(=O)c1csnn1 (stereo unspecified)	0	0	0	0	0
N#Cc1cc(C(=O)c2cc(Br)ccc2O)cn(C2CC2)c1=O	0	0	0	0	0
CCc1ccc(C2=NN(CCC(=O)NC(C)CCc3ccccc3)C(=O)CC2)cc1 (stereo unspecified)	?	0	-52	0	?
COc1ccc(CNC(=O)c2ccc(CS(=O)Cc3ccccc3Cl)o2)cc1 (stereo unspecified)	?	-	-	-	18µM
COc1ccc(N2CC(NC(=O)/C=C\c3ccccc3)CC2=O)cc1OC (stereo unspecified)	0	-	-	-	0
Cc1ccc(CN(C(=O)COc2ccc([N+](=O)[O-])cc2)c2ccccn2)o1	0	-	-	-	?
CC(=O)Nc1ccc(C=NNc2nnc(NN=Cc3ccc(NC(C)=O)cc3)c3ccccc23)cc1	2.91µM	0	0	0	4.11µM
Nc1nc2cc(Cl)c(Br)cc2o1	0	0	0	0	0
Cc1ccc(C(=O)NNC2=NC(C)(C)Cc3ccccc32)cc1	0	0	0	0	0
COc1ccc(C2=Nc3ccccc3OC2)cc1	25.9µM	0	0	0	14.6µM
Cc1c(-n2c(=O)n(Cc3ccccc3)c(=O)c3[nH]cnc32)cccc1S(C)=O (stereo unspecified)	0	0	0	0	0
SMILES	DT40 TDP1 CPT	HT1080 IDH1KD tx	IL1B secr inh	HT1080-NT tox	DT40 TDP1 no CPT
O=C(O)c1ccc(N=C2NC(=O)C(CO)(CO)S2)cc1	0	0	0	0	0
CCN(CC)C(=O)C1CCCN(c2ncnc3c2cnn3-c2ccc(Cl)cc2)C1 (stereo unspecified)	?	0	-54	0	18µM
COc1cccc(C(=O)Nc2ccc(-n3nncc3-c3ccc(Br)cc3)cc2)c1OC	0	-	-	-	0
NC(=O)c1cccc(-c2coc3c(C(=O)NCc4cccnc4)cccc23)c1	21µM	?	0	0	23µM
CCOc1ccc(N(Cc2cc3cc(OC)ccc3[nH]c2=O)S(C)(=O)=O)cc1	0	?	0	0	?
CC1(C)S[C@@H]2[C@H](NC(=O)C(C(=O)Oc3ccc4c(c3)CCC4)c3ccccc3)C(=O)N2[C@H]1C(=O)O (stereo partly specified)	0	-	-	-	0
C=CC(=O)Nc1cccc(Oc2ccnc(Nc3ccc(N4CCN(C)CC4)cc3)n2)c1	?	0	-101	0	16µM
N#CCCN(C(=O)COC(=O)COc1ccccc1Cc1ccccc1)c1ccccc1	0	0	0	0	0
CC1(C)Cc2c(cnn2-c2cccc(F)c2)C(NC(=O)CN2CCCC2=O)C1 (stereo unspecified)	0	0	0	0	?
COc1ccc(-c2noc(CCCCC(=O)N3CCN(c4cc(C)ccc4C)CC3)n2)cc1	4.11µM	0	0	0	2.91µM
CCS(=O)(=O)N1Cc2ccccc2CC1C(=O)Nc1nc2ccccc2s1 (stereo unspecified)	?	0	0	0	16.4µM
COc1cc(/C=c2\s/c(=C\C(=O)C(C)(C)C)[nH]c2=O)cc(OC)c1OC	?	0	0	0	?
COC(=O)c1cnc(N2CCOCC2)nc1C(F)(F)F	0	0	0	0	0
COc1cc(Nc2ccn3nc(-c4ccc(F)cc4)cc3n2)cc(OC)c1OC	?	0	-68	0	?
CC(=O)c1ccc(NC(=O)CN2CCN(S(=O)(=O)c3ccc4c(c3)OCCO4)CC2)cc1	?	0	0	0	?
CC(C)NC(=S)N/N=C/c1ccccc1[N+](=O)[O-]	0	0	0	0	?
O=C(OCC(=O)N1CCN(C(=O)c2ccco2)CC1)c1cc(-c2ccccc2)nc2ccccc12	0	0	-70	0	?
CC(=O)OCC(=O)C1(O)CCC2C3CC(C)C4=CC(=O)C=CC4(C)C3(F)C(O)CC21C (stereo unspecified)	0	?	-	0	0
CN(CC(=O)Nc1cccc(Cl)c1)S(=O)(=O)/C=C/c1ccccc1	0	0	?	0	?
COc1ccc(-c2cc3nc(C)c(CCC(=O)N4CCN(c5ccccc5F)CC4)c(C)n3n2)c(OC)c1	?	-	-	-	29µM
O=C(NC1CC1)c1cccc(NC(=O)C2CCN(S(=O)(=O)c3ccccc3C(F)(F)F)CC2)c1	?	0	0	0	26µM
COc1ccc(C(C)(O)c2nc(-c3cncnc3)cs2)cc1 (stereo unspecified)	0	0	0	0	0
CC(C)(CNC(=S)NCCc1ccccc1)CNC(=S)NCCc1ccccc1	8.2µM	?	-70.1	?	29.1µM
CCCCCCCCSC1=CC(=O)C(OC)=C(OC)C1=O	1.16µM	0	0	0	1.03µM
CCS(=O)(=O)N1Cc2cc(C(=O)NCC3CC3)nc(-c3cccc(-c4cccnc4)c3)c2[C@@H]1CCO	?	?	0	?	25.9µM
COc1ccc2c(c1)OC[C@H]1[C@H]2N2C(=O)CN(C)C(=O)[C@@]2(C)[C@H]1c1ccccc1	?	0	0	?	0
Cc1cccc(NC(=O)c2cc(-c3ccc4c(c3)OCCO4)on2)c1	23.1µM	-	-	-	?
COc1ccc(/C=C2\SC(=S)N(CCCC(=O)Nc3ccc(O)cc3)C2=O)cc1	?	?	-59	?	?

Source: PubChem BioAssay (National Center for Advancing Translational Sciences (NCATS))
